Measured values reported in PubChem BioAssay.
Activity calls are given as the source filed them. Unless noted, the rule behind the calls is not given here.

Legend:
[1] = system: Wnt5a (protein binding on small-molecule microarray); assay: small molecules binding Wnt5a protein – biophysical, small-molecule microarray, 635/667 nm fluorescence, primary screen (AID 1142); settings: 635 nm fluorescence, higher = more signal;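 note: fluorescence read at 667 nm with signal to noise per printed feature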
[2] = ATP-based viability of Huh7 replicon cells – cell-based, CellTiter-Glo luminescence, basal, 48 h, cytotoxicity control for HCV replication inhibitor project, primary screen (AID 1143); settings: higher = more signal, called active from +8 up or from −8 down;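 note: Huh7 hepatoma cells carrying a hepatitis C replication reporter with no stimulus; test concentration not given here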
[3] = Pseudomonas biofilm growth suppression – PAO1 strain, BacTiter-Glo luminescence, LB-PBS, primary screen (AID 1144); settings: P. aeruginosa PAO1 biofilm, 12 h, higher = more signal
[4] = basal CRE-LacZ reporter activity in PC12 – cell-based, unstimulated, primary screen (AID 1145); settings: no forskolin, luminescence, 4.5 h, higher = more signal, called active from +8 up or from −8 down
[5] = forskolin-driven CRE-LacZ activity in PC12 – cell-based, CRE-LacZ reporter, forskolin-stimulated, primary screen (AID 1146); settings: luminescence, 4.5 h, higher = more signal, called active from +8 up or from −8 down;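 note: PC12 cells with 6xCRE LacZ reporter stimulated by forskolin 10 µM; beta-galactosidase reporter signal reflecting CREB driven transcription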
[6] = molecular target: Streptavidin (Streptomyces avidinii) (UniProt P22629); assay: compounds binding control protein streptavidin – biophysical, small-molecule microarray, 635/667 nm fluorescence, artefact control for SMM compound annotation, primary screen (AID 1147); settings: higher = more signal;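 note: signal reflects streptavidin binding to arrayed compounds as a control protein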
Chain of Streptavidin (Streptomyces avidinii) (P22629 whole entry, looked up): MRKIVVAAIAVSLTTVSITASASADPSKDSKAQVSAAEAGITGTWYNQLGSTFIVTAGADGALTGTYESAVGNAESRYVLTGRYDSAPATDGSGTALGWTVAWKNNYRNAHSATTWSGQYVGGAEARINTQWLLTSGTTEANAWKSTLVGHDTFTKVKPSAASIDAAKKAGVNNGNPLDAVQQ

[7] = probe aInhba binding on compound microarray – biochemical, small-molecule microarray, 635/667 nm fluorescence, primary screen (AID 1148); settings: higher = more signal;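 note: score merges 667nm spot fluorescence with signal-to-noise for antibody binding to printed compounds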
Torsin-1A (Homo sapiens) [8] = molecular target: Torsin-1A (Homo sapiens) (UniProt O14656); assay: TOR1A wild-type binding on microarray – cell lysate, small-molecule microarray, lysate, 635/667 nm, primary screen (AID 1149); settings: COS7 hTOR1A-WT lysate, 635 nm fluorescence, higher = more signal
Chain of Torsin-1A (Homo sapiens) (O14656 whole entry, looked up): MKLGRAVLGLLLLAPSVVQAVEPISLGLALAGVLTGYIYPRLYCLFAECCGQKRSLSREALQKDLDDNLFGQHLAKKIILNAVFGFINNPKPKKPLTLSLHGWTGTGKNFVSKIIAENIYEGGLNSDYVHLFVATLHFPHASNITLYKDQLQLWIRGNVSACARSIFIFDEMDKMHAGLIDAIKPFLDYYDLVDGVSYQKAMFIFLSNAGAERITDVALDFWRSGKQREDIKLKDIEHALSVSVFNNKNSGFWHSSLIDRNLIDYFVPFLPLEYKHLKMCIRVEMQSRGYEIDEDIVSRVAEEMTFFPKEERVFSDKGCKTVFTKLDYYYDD

Torsin-1A (Homo sapiens) [9] = molecular target: Torsin-1A (Homo sapiens) (UniProt O14656); assay: torsin A mutant lysate binding on microarrays – cell lysate, small-molecule microarray, COS7 lysate, 635/667 nm fluorescence, primary screen (AID 1150); settings: COS7 hTOR1A mutant lysate, 635 nm fluorescence, higher = more signal;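 note: score pools 667 nm emission and signal to noise measuring lysate protein binding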
[10] = system: Sonic hedgehog protein (Shh); assay: Sonic hedgehog microarray binding compounds – biochemical, small-molecule microarray, 635/667 nm fluorescence, primary screen (AID 1151); settings: 635 nm fluorescence, higher = more signal;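 note: Shh protein binding to compounds spotted on small-molecule microarray slides; score combines spot fluorescence intensity with signal-to-noise across triplicate slides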
[11] = optical density shifts of acrAB sulA E. coli – strain DRC41, OD650, 48 h, E. coli filamentation inducer project, primary screen (AID 1152); settings: higher = more signal, called active from +8 up or from −8 down;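 note: E. coli MC1000 strain DRC41 lacking acrAB efflux pump and sulA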
[12] = probe aLefty1 binding on compound microarray – biochemical, small-molecule microarray, 635/667 nm fluorescence, primary screen (AID 1153); settings: higher = more signal;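 note: score merges spot fluorescence with signal-to-noise ratio from the scanned slide images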
[13] = plasmodial surface anion channel blockers, osmotic lysis – cell-based, P. falciparum Indochina, OD700, 1 h, primary screen (AID 1154); settings: P. falciparum Indochina infected RBC osmotic lysis, higher = more signal, called active from +8 up or from −8 down
[14] = plasmodial surface anion channel blockers, osmotic lysis – cell-based, P. falciparum Indochina, OD700, 2 h, primary screen (AID 1155);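 note: lysis reports solute entry through the parasite surface anion channel PSAC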; settings: P. falciparum Indochina infected erythrocytes, higher = more signal, called active from +8 up or from −8 down
[15] = changes in parasitized red cell lysis, either direction – P. falciparum Indochina, OD700, 3 h, PSAC antagonist project, primary screen (AID 1156); settings: P. falciparum-infected erythrocytes, osmotic lysis, higher = more signal, called active from +8 up or from −8 down
[16] = plasmodial surface anion channel blockers, osmotic lysis – cell-based, P. falciparum Indochina, OD700, 18 h, primary screen (AID 1157); settings: P. falciparum Indochina infected erythrocytes, osmotic lysis OD700, 18 h; higher = more signal, called active from +8 up or from −8 down
[17] = S6 kinase pathway phospho-S6 level changes – cell-based, A549, cytoblot, luminescence, serum-stimulated, primary screen (AID 1158); settings: 5 h, higher = more signal;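 note: serum-stimulated A549 lung adenocarcinoma cells; signal is phosphorylated S6 detected by cytoblot immunostaining with HRP secondary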
[18] = molecular target: NADPH oxidase 2 (Homo sapiens) (UniProt P04839); assay: compounds shifting NOX2 Amplex Red fluorescence – cell-based, HEK293-NOX2, PMA-stimulated, NOX inhibitor project, primary screen (AID 1159); settings: 45 min, higher = more signal, called active from +8 up or from −8 down; note: test concentration not given here
Chain of NADPH oxidase 2 (Homo sapiens) (P04839 whole entry, looked up): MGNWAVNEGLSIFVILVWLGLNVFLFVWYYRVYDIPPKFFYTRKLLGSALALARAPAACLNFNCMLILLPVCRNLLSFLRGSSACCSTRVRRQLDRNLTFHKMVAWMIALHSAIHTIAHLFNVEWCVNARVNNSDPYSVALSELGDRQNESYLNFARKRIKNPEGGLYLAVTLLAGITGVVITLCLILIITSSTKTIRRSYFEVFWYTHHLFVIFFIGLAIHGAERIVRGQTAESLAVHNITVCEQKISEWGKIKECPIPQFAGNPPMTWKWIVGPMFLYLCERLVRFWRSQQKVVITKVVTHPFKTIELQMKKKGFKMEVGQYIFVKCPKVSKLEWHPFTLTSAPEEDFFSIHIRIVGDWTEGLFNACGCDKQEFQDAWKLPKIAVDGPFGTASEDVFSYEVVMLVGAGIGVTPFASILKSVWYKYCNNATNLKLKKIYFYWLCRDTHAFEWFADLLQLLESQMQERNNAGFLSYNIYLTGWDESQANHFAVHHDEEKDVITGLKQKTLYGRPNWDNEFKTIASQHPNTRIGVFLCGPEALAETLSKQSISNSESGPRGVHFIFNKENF

[19] = molecular target: NADPH oxidase 4 (Homo sapiens) (UniProt Q9NPH5); assay: compounds shifting NOX4 Amplex Red fluorescence – cell-based, HEK293-NOX4, tetracycline-induced, NOX inhibitor project, primary screen (AID 1160); settings: HEK293-NOX4, Amplex Red H2O2 fluorescence, 45 min; higher = more signal, called active from +8 up or from −8 down
Chain of NADPH oxidase 4 (Homo sapiens) (Q9NPH5 whole entry, looked up): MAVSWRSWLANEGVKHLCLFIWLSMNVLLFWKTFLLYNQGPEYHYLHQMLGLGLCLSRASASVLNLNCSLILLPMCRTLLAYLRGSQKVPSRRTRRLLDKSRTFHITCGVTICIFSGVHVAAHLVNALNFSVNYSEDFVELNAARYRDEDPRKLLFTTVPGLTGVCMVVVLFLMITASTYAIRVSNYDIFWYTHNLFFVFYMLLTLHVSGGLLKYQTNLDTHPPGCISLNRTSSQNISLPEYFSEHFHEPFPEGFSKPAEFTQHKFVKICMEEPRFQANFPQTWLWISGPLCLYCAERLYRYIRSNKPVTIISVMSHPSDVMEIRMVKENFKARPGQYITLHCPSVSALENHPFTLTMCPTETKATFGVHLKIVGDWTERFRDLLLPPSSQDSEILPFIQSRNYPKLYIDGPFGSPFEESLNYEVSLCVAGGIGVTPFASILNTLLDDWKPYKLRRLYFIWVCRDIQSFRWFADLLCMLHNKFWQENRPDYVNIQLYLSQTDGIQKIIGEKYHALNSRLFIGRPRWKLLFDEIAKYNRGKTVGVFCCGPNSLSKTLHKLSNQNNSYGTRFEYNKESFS

[20] = molecular target: NADPH oxidase 5 (Homo sapiens) (UniProt Q96PH1); assay: compounds shifting NOX5 Amplex Red fluorescence – cell-based, HEK293-NOX5, NOX inhibitor project, primary screen (AID 1161); settings: HEK293-NOX5, ionomycin, 45 min, higher = more signal
Chain of NADPH oxidase 5 (Homo sapiens) (Q96PH1 whole entry, looked up): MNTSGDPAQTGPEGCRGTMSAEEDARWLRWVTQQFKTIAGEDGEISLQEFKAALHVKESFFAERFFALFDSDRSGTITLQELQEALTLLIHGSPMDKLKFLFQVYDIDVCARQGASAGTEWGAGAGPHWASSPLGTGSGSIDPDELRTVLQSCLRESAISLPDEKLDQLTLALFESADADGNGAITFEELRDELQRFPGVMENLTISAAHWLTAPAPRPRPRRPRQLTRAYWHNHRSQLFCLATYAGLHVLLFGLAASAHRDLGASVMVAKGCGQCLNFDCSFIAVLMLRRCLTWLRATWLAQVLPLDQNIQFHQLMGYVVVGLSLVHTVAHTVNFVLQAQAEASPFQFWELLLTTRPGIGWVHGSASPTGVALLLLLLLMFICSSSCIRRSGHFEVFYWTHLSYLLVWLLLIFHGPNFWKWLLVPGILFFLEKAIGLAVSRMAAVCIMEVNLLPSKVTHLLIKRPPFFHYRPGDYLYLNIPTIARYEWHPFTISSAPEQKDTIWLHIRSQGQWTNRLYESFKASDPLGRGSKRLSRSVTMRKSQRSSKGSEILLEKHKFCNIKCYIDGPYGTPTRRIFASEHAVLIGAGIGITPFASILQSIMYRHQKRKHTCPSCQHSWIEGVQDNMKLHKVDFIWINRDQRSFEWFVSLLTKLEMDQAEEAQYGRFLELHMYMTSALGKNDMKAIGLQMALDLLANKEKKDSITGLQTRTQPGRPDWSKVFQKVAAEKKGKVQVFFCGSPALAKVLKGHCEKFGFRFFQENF

| SMILES | composite z-score [1] | z-score [2] | z-score [3] | z-score [4] | z-score [5] | composite z-score [6] | composite z-score [7] | composite z-score (Torsin-1A (Homo sapiens) [8]) | composite z-score (Torsin-1A (Homo sapiens) [9]) | composite z-score [10] | z-score [11] | composite z-score [12] | z-score [13] | z-score [14] | z-score [15] | z-score [16] | z-score [17] | z-score [18] | z-score [19] | z-score [20] |
| --- | --- | --- | --- | --- | --- | --- | --- | --- | --- | --- | --- | --- | --- | --- | --- | --- | --- | --- | --- | --- |
| CN1C(=O)C2C=CC(C(O)c3ccc(F)cc3)N(N3CCCCC3)C2C1=O (stereo not given) | 0.442 | 1 (inactive) | -0.273 (inactive) | 1.01 (inactive) | -0.523 (inactive) | 0.428 | 0.838 | 0.759 | 0.531 | -0.846 | -1.37 (inactive) | 0.604 | 1.02 (inactive) | 1.14 (inactive) | 0.772 (inactive) | 1.2 (inactive) | -1.08 | 0.0457 (inactive) | -0.751 (inactive) | -1.35 |
| Cc1ccc(N2C(=O)c3ccccc3[C@](C)(C(=O)NC(C)C)[C@@H]2c2ccc(CO)cc2)nc1 | -0.281 | 0.328 (inactive) | 0.306 (inactive) | 0.155 (inactive) | 0.521 (inactive) | -1.78 | -0.289 | -3.17 | 0.758 | -0.974 | 1.07 (inactive) | -0.275 | 0.641 (inactive) | 0.414 (inactive) | 0.18 (inactive) | 0.232 (inactive) | 0.274 | 0.358 (inactive) | -0.357 (inactive) | -0.363 |
| C=CCC(OC(C)=O)[C@@H]1[C@@H](N(Cc2ccc(-c3ccccc3)cc2)C(=O)c2cccc3ccccc23)c2cc(OCCCO)ccc2N1C(=O)c1ccc2ccccc2n1 (stereo not given in full) | 0.0553 | -1.48 (inactive) | 0.321 (inactive) | 1.76 (inactive) | -0.505 (inactive) | 0.306 | 0.237 | 0.258 | 0.0374 | 0.0754 | 0.214 (inactive) | 0.123 | 1.01 (inactive) | 0.569 (inactive) | -0.745 (inactive) | 0.357 (inactive) | 0.332 | 0.772 (inactive) | -0.294 (inactive) | -3.7 |
| COc1ccc([Si](C)(C)[C@H]2[C@H](CCO)O[C@@]3(C(=O)N(Cc4cccc(N5CCOC5=O)c4)c4ccccc43)[C@@H]2C)cc1 | 0.217 | -5.72 (inactive) | -0.112 (inactive) | 0.907 (inactive) | -0.827 (inactive) | 0.71 | -0.0736 | -0.0637 | -0.217 | 1.47 | -0.286 (inactive) | -0.0917 | 31.7 (active) | 29.4 (active) | 1.37 (inactive) | 3.36 (inactive) | 0.469 | -1.96 (inactive) | 0.553 (inactive) | 0.479 |
| CCCC=C(CCC)[C@@H](NS(=O)(=O)c1ccccc1)c1ccc(C(F)(F)F)cc1 | 0.135 | -1.21 (inactive) | 0.514 (inactive) | 0.0007 (inactive) | 1.11 (inactive) | 1.33 | 0.105 | 0.354 | 0.56 | 0.0898 | -1.51 (inactive) | 0.775 | 4.38 (inactive) | 1.07 (inactive) | 0.482 (inactive) | 0.983 (inactive) | -0.0787 | -0.818 (inactive) | -1.19 (inactive) | 2.67 |
| CC(C)(C)OC(=O)CC[C@]1(C(=O)N2CCCCC2)N=C(c2ccc(OCCCO)cc2)O[C@H]1c1ccccc1CN=[N+]=[N-] | 1.13 | -3.42 (inactive) | -0.596 (inactive) | 0.927 (inactive) | -0.707 (inactive) | 0.835 | 0.927 | 0.635 | 1.17 | 0.251 | 2.54 (inactive) | 1.66 | 21.9 (active) | 4.95 (inactive) | 0.768 (inactive) | 0.158 (inactive) | 1.89 | -0.683 (inactive) | 1.56 (inactive) | 0.95 |
| COc1ccccc1CN1C(=O)c2ccccc2[C@@H](C(=O)NCC(C)C)[C@@H]1c1ccc(CO)cc1 | 0.572 | -0.922 (inactive) | 0.34 (inactive) | -0.258 (inactive) | -0.992 (inactive) | -0.378 | -0.145 | -0.114 | 0.526 | 0.0072 | 1.08 (inactive) | -0.0061 | 1.12 (inactive) | 0.157 (inactive) | 1.23 (inactive) | 0.206 (inactive) | -0.195 | 1.78 (inactive) | -0.496 (inactive) | 1.67 |
| COCCOC(=O)N1C(=O)[C@@]2(c3cc(C#Cc4ccc(OC)cc4)ccc31)[C@H](c1ccc(OCCO)cc1)N1[C@H](c3ccccc3)[C@H](c3ccccc3)OC(=O)[C@H]1[C@@H]2C(N)=O | 0.41 | -2.73 (inactive) | 0.854 (inactive) | -1.15 (inactive) | -1.28 (inactive) | 0.879 | 0.187 | 0.428 | 0.835 | 1.96 | 0.629 (inactive) | 0.291 | 5.54 (inactive) | 2.19 (inactive) | 0.528 (inactive) | 0.924 (inactive) | -0.141 | 1.49 (inactive) | 1.03 (inactive) | 1.85 |
